# Bioassay records as filed in PubChem BioAssay.
# hgDAF-12 ag = hgDAF-12 agonism, primary luciferase screen. activation, % at 6.8 µM. HEK293 GAL4-hgDAF12 UAS-luciferase reporter, agonist luminescence; normalized to butyrate control. AID 687014. 370,000 compounds, 1.8% hits;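 active = activation above a cutoff set at the mean of all screened compounds plus 3 SD, cut at about 10% in these data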;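 also: 0% = DMSO wells and 100% = sodium butyrate wells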
# DAX1 inh-1 = NR0B1 (DAX1) inhibition | P51843 | HEK293 Gal4-DAX1 luciferase reporter, luminescence | inhibition, % at 6.75 µM | 340,000 compounds, 0.99% hits;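 active = inhibition above the mean over all tested compounds plus 3 SD, cut at about 4.2% in these data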;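 also: 0% = DAX1-transfected cells with DMSO and 100% = empty-vector control cells with DMSO; inhibition shows as a rise in luminescence from relieved DAX1 repression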
# ssDAF12 agonist = activators of S. stercoralis DAF-12 nuclear receptor; HEK293 ssDAF-12/GRIP1 lit1-tk-luc reporter, luminescence; % of 3 µM dafachronic acid response; activation, % at 6.8 µM; 370,000 compounds, 1% hits;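 active = activation above the mean over all tested compounds plus 3 SD, cut at about 0.9% in these data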;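 also: 0% = DMSO-only wells and 100% = 3 µM delta7-dafachronic acid wells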
# hcDAF12 agonist = activators of H. contortus DAF-12 nuclear receptor. HEK293 hcDAF-12 lit1-tk-luc reporter, luminescence; 0% DMSO, 100% Δ7-dafachronic acid. activation, % at 6.8 µM. 370,000 compounds, 1.4% hits. AID 652067;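 active = activation above the mean of all tested compounds plus 3 SD, cut at about 5.5% in these data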;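 also: 100% = response to 3 µM Δ7-dafachronic acid high control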
# DAX1 inh-2 = inhibitors of DAX1 repression of SF-1 activated StAR promoter; HEK293T StAR-luciferase reporter, SF-1/DAX-1 repression relief; inhibition, % at 6.8 µM; 370,000 compounds, 1.1% hits;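 active = inhibition above the mean over all tested compounds plus 3 SD, cut at about 3.6% in these data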;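 also: 0% = DAX-1 cells with DMSO and 100% = cells lacking DAX-1 with DMSO; higher inhibition means more luminescence from relief of DAX-1 repression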
# SMARCA2 activ = activators of SMARCA2 function | MG213 cells, MMTV-luciferase reporter, dexamethasone, overnight | activation, % at 9.1 µM | 370,000 compounds, 1% hits | AID 652017; in the data active = activation above about 7.8%;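 also: 0% = vehicle wells and 100% = reference activator wells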
# LXR ag = counter-screen for hcDAF-12 agonists: agonists of human LXR-beta; shares compounds with hcDAF12 agonist; HEK293 Gal4-LXR tk-luc reporter, luminescence, 24 h; normalized: DMSO 0%, positive control 100%; activation, % at 6.8 µM; 3,400 tested, under 10 active; AID 743027;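 active = mean percent activation of the reporter above a cutoff set as the average over tested compounds plus their standard deviation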
# Target sequence (P55055 whole entry, looked up, the tested form may be a part): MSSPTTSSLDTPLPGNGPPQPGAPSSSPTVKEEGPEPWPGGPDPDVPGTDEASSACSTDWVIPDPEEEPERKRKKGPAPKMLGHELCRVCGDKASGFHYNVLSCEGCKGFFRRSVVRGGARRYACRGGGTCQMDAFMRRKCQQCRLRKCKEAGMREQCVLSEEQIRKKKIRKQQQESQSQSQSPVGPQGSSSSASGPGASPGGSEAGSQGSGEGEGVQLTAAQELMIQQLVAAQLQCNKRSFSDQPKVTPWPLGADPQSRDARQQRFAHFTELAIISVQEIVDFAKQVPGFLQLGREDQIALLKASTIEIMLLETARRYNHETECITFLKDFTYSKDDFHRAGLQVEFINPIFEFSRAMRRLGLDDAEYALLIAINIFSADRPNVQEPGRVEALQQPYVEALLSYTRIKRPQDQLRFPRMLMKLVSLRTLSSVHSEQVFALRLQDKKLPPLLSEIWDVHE
# hcDAF12 ag = hcDAF-12 agonism, confirmation assay | shares compounds with hcDAF12 agonist | HEK293 hcDAF-12 lit1-tk-luc reporter, luminescence; % of Δ7-dafachronic acid response | activation, % at 6.8 µM | 3,400 compounds, 61% hits | AID 743032;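 active = mean activation across triplicate tests above the threshold derived from the earlier primary screen, cut at about 5.5% in these data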;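 also: 0% = DMSO only wells and 100% = 3 µM Δ7-dafachronic acid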
# The depositor's hits bear a star; / = no result given. Most compounds without a hit are left out; they make up all but 4.8% or so of the library.
SMILES,hgDAF-12 ag,DAX1 inh-1,ssDAF12 agonist,hcDAF12 agonist,DAX1 inh-2,SMARCA2 activ,LXR ag,hcDAF12 ag
CCCn1nnc(NC(=O)c2cccc(Cl)c2)n1,3.6,0.1,-0.1,1.6,0.0,1.4,/,/
Cc1cc(OCc2ccc(C(=O)NN=C3CCCC3)cc2)ccc1Cl,7.6,0.5,-0.2,9.9*,0.2,2.4,0.3,9.4*
OCCCNc1ncnc2c1cnn2-c1ccc(Cl)cc1,9.2,-0.1,0.1,7.4*,1.7,7.2,1.0,3.8
COc1cccc(CC(=O)O[C@@H]2CCC[C@@]3(C(=O)N(Cc4ccccc4)c4ccccc43)[C@H]2NC(=O)CCc2ccccc2)c1,-3.1,/,-1.7,-4.2,-1.9,-4.9,/,/
Brc1ccc(-c2nc(-c3ccccn3)no2)o1,5.4,-2.9,-0.1,8.0*,0.7,0.2,1.2,10.8*
COc1ccc(NC(=O)NCc2ccc3c(c2)OCO3)cc1,1.9,-0.5,-1.2,-2.5,0.1,1.3,/,/
Cc1cccc2sc(NNC(=O)c3ccc4c(c3)OCCO4)nc12,0.8,1.8,0.0,9.4*,-0.3,-1.4,-0.3,3.0
COc1ccc(NC(=O)c2cc3ccccc3o2)cc1,12.3*,1.8,0.8,7.2*,2.3,1.3,1.5,7.3*
N/C(=N\OC(=O)c1ccccc1)c1ccccn1,6.1,-2.8,-0.8,3.8,3.1,0.4,/,/
CCCCCCCCN1C(=O)[C@@H](CC(=O)NCc2cccc3ccccc23)C[C@@]2(C(=O)OC)C1=C[C@H](COCc1ccccc1)O[C@@H]2C,2.1,/,-1.2,-1.2,-1.1,-3.5,/,/
Cn1c(SCC(=O)Nc2ccccc2-c2ccccc2)nnc1-c1ccccc1,0.6,/,-0.9,-0.4,0.3,-3.6,/,/
O=C(NCCc1c[nH]c2ccccc12)c1ccc2c(c1)ncn2C1CCCCC1,2.4,/,-0.7,-0.8,-0.6,2.2,/,/
Cc1nnc(SCc2nc3ccccc3s2)n1-c1ccccc1,7.5,2.5,1.2*,7.6*,2.5,7.2,0.8,9.5*
S=c1nc(-c2ccc(Cl)cc2)[nH][nH]1,0.9,1.8,-1.2,2.1,-0.3,-1.2,/,/
O=C(/C(=C(\[O-])c1ccccc1)[n+]1ccc2ccccc2c1)c1ccc(Cl)cc1,0.3,2.7,-0.1,9.8*,0.1,-0.7,-0.2,4.7
O=C(O)c1ccccc1Nc1cccc(OCc2ccc3ccccc3n2)c1,2.7,0.0,-0.6,6.6*,0.7,1.8,-0.3,1.4
O=C(Cc1ccccc1[N+](=O)[O-])NCc1ccc2c(c1)OCO2,12.0*,1.3,2.2*,8.8*,1.9,1.1,0.6,8.6*
Cc1cc(C)c2c(c1)/C(=N/NC(=O)c1ccc(O)cc1)CCC2,4.0,-0.7,-2.0,-0.1,0.2,0.3,/,/
CCOC(=O)c1cnc(-c2ccccc2)nc1N(C)C,10.7*,3.1,0.8,11.1*,2.1,2.7,0.4,9.4*
S=C(N/N=C/c1ccc(Cl)cc1)N1CCOCC1,12.7*,1.4,-0.1,7.2*,2.1,4.5,0.3,1.1
CNc1ccc(/C=C/C(=O)c2ccc(C)cc2)cc1[N+](=O)[O-],-2.8,-0.8,-1.7,-3.0,0.4,-1.2,/,/
O=C(/C(=C(\[O-])c1ccccc1)[n+]1ccc2ccccc2c1)c1ccccc1,3.4,-0.2,0.7,8.1*,0.6,-0.7,-0.1,5.4
Cc1oc(-c2nc3ccccc3n2C)cc1C(=O)c1ccccc1,9.2,-1.8,1.2*,10.6*,3.0,4.1,1.8,13.4*
COc1ccc(NC(C)C(=O)Nc2cc(C(F)(F)F)ccc2N2CCOCC2)c(OC)c1 (stereo unspecified),-1.2,-1.6,-1.8,14.1*,1.4,0.6,0.1,-0.8
CC(CCN1CCC(C(O)(c2ccccc2)c2ccccc2)CC1)Oc1ccc(OC(F)(F)F)cc1 (stereo unspecified),4.7,/,0.3,7.5*,0.5,-5.0,-0.2,2.8
SMILES,hgDAF-12 ag,DAX1 inh-1,ssDAF12 agonist,hcDAF12 agonist,DAX1 inh-2,SMARCA2 activ,LXR ag,hcDAF12 ag
O=C(C(=O)N1CCC(CNS(=O)(=O)c2cc(C(F)(F)F)cc(C(F)(F)F)c2)CC1)c1cccs1,-0.5,/,-0.3,-0.1,0.1,-3.5,/,/
Nc1ccccc1SSc1ccccc1N,4.0,0.5,-0.1,10.5*,-1.1,3.9,0.2,5.3
Cc1nn(CC(=O)NCc2cc3ccccc3[nH]2)c(C)c1[N+](=O)[O-],1.9,2.0,0.0,9.4*,0.2,4.4,-0.2,2.8
C=CCOc1c(CNc2cccc(C(=O)O)c2)cccc1OC,9.3,1.3,0.2,7.3*,2.6,2.3,0.5,2.8
Fc1cccc(F)c1/C=N/Nc1ccccn1,13.2*,5.2*,1.5*,7.1*,1.5,0.0,0.5,10.0*
O=C(NCC1CCCO1)c1cc(-c2ccc(Cl)cc2Cl)on1 (stereo unspecified),8.9,0.1,0.0,1.5,2.7,3.1,/,/
Cc1ccc(CNS(=O)(=O)c2cc3c(cc2C)N(C)CCO3)cc1,0.7,1.2,-1.0,2.5,-0.8,-0.5,/,/
Fc1cccc(Cl)c1/C=N/Nc1ccccn1,6.4,0.9,0.6,7.0*,0.3,7.5,0.2,10.0*
COc1ccc2c(c1)CN1CN(Cc3ccc(F)cc3)S(=O)(=O)CC21 (stereo unspecified),-1.1,/,-0.9,-0.3,0.4,3.2,/,/
Cc1cccc(/C(N)=N/OC(=O)c2ccc(F)cc2)c1,12.6*,2.9,0.8,7.2*,2.4,1.8,0.7,3.4
CC(C)(C)S(=O)N1C[C@H]2CC(=O)C(CCO)=C2[C@@H]1CCO (stereo partly specified),0.7,/,-0.4,-0.6,2.2,-5.9,/,/
COC(=O)[C@]12C[C@H](CC(=O)N3CCN(C(=O)C4CC4)CC3)C(=O)N(CCc3ccc(OC)c(OC)c3)C1=C[C@H](COCc1ccccc1)O[C@@H]2C,0.1,/,-1.2,-1.2,-0.7,-1.8,/,/
O=c1c2ccccc2sn1-c1ccc(S(=O)(=O)N2CCCC2)cc1,-2.5,0.7,-1.0,-1.1,-0.1,0.1,/,/
Clc1ccc(/C=C/c2nc3ccccc3[nH]2)c(Cl)c1,8.7,-3.5,1.2*,11.7*,3.1,0.3,1.6,17.5*
